In the library only some 5.7% were active in any assay of this set; here they are far more common.
KB-3-1 tox: qHTS assay for MDR1-selective chemotherapeutics: Primary screen using the parental adenocarcinoma cell KB-3-1 | Potency, µM (doses to about 46.1 µM), actives largely listed as cytotoxic | KB-3-1 viability, CellTiter-Glo ATP luminescence, 72 h | AID 1347075, 2019 | 400,000 tested, 1.4% active; also: nearly all actives have a fitted effect of over 60% in size
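Screening of KB-3-1 cells (DMEM, 10% FBS, phenol-red free) ran from lowest to highest compound concentration; after 72 h at 37 °C viability was read luminescently and curves fitted.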
HT1080NT lethal: qHTS for induction of synthetic lethality in tumor cells producing 2HG: qHTS for the HT-1080-NT fibrosarcoma cell line | HT-1080-NT fibrosarcoma viability, CellTiter-Glo ATP luminescence, 48 h | Potency, µM (top dose mostly 46.1 µM), usual class: cytotoxic | 360,000 tested, 1.6% active;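 also: NT is the 2HG producing partner of a matched IDH1 knockdown line; nearly all actives have a fitted effect of over 55% in size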
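750 cells/well, RPMI + 5% FBS; 2 h settle, compound pin-transfer, 48 h at 37 degrees C. CellTiter-Glo 10 min RT, luminescence. Normalized to DMSO and media-only wells.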
HT1080 IDH1KD tx: qHTS for induction of synthetic lethality in tumor cells producing 2HG: qHTS for the HT-1080-IDH1KD cell line | Potency, µM (doses to about 46.1 µM), most hits filed as cytotoxic | 360,000 tested, 2% active | HT-1080 IDH1 knockdown viability, ATP luminescence, 48 h
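IDH1KD HT-1080 cells, 750/well, RPMI + 5% FBS; compound pinned after 2 h settling; 48 h, 37 °C; CellTiter-Glo luminescence; % activity normalised to DMSO and no-cell wells; curves fitted, classed by r2 and efficacy.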
KB-V1 cytotox: qHTS assay for MDR1-selective chemotherapeutics: Primary screen using the drug-selected MDR subline cells KB-V1; KB-V1 MDR cells viability, CellTiter-Glo, 72 h; Potency, µM (highest dose often 46.1 µM), hits mostly cytotoxic; 400,000 tested, 3.4% active; also: nearly all actives have a fitted effect of over 60% in size
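Cytotoxicity via CellTiter-Glo luminescence after 72 h compound exposure at 37 degrees C. Cells: drug-selected KB-V1 line, DMEM phenol-red free plus 10% FBS. Compounds tested at multiple concentrations; normalized data fitted to concentration-effect curves.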
Numbers stand for hits; . = inactive; ? = inconclusive; / = not tested or not shown; [ ] = another dose, or the depositor's remark. Calls follow the shape of the dose curve; as a rule, active = well fitted curve in the direction sought with a large enough effect; inconclusive = small, poorly fitted or top-dose-only effect, or another doubt; inactive = no such curve, though single readings can be large; an effect the other way counts as inactive or inconclusive.

SMILES	KB-3-1 tox	HT1080NT lethal	HT1080 IDH1KD tx	KB-V1 cytotox
O=C(Nc1cnn(Cc2ccc(F)cc2)c1)c1noc2c1CCCC2	?	?	?	.
Brc1ccccc1CN1CCN(Cc2c[nH]c3ccccc23)CC1	?	7.31µM	23.1µM	?
COc1cc(NC(=O)c2cc(-c3cccs3)on2)cc(OC)c1OC	?	.	.	6.51µM
O=C(CCl)NN1C(=O)NC(c2ccccc2)(c2ccccc2)C1=O	?	?	16.4µM	.
C[C@]12C[C@H](O)[C@@H]3c4ccc(O)cc4CCC3[C@@H]1CCC2=O (some centres not stated)	.	.	.	.
Cc1cccc(NC(=O)CN2CCC(C(=O)c3ccc4c(c3)OCCO4)CC2)c1	?	.	.	12µM
COc1cccc(CNC(=O)COC(=O)c2cc([N+](=O)[O-])ccc2N2CCCC2)c1	.	.	.	7.3µM
Cc1ccc2c(CNC3CCC(C)CC3)c(C(=O)O)n(Cc3cccc(F)c3)c2c1 (configuration not stated)	?	/	/	.
Cc1cccc(CSCCNC(=O)C2CCN(S(=O)(=O)Cc3ccccc3)CC2)c1	.	/	/	.
C=CCSc1nc2c(c(=O)[nH]c(=O)n2C)n1C/C=C(/C)Cl	.	.	.	13µM
COC(=O)C1=C(C)NC(C)=C(C(=O)OCC(C)C)C1c1ccccc1[N+](=O)[O-] (configuration not stated)	.	16µM	26µM	3.7µM
CCn1nc(C)cc1C(=O)N1CCCC(C(=O)c2ccc3ccccc3c2)C1 (configuration not stated)	.	.	.	.
Cc1ccc(Sc2c(CO)c(-c3ccccc3)nn2C)cc1	?	0.73µM	1.2µM	?
COc1ccc(Cl)cc1NS(=O)(=O)c1ccc(S(=O)(=O)N2CCCC2)cc1	.	.	.	.
Cc1ccc(NC(=O)c2ccnc(C(C)(C)C)c2)cc1	?	.	.	.
FC(F)(F)c1ccc(C2=Nc3ccccc3NC(c3cccs3)=N2)cc1	.	/	/	.
CCN(CC)S(=O)(=O)c1ccc(C)c(NC(=O)CSc2nc3ccc(C)cc3[nH]2)c1	.	.	.	14.6µM
COC(=O)c1c(C)cc(O)c(C=O)c1O	.	.	?	.
CCN(CC)c1ccc(/C=C/c2cccc[n+]2C)c(OC)c1	0.651µM	?	?	.
C=CCNC(=O)C(=O)Nc1ccc2c(c1)N(S(=O)(=O)c1cccs1)CCC2	?	.	?	23.1µM
C=CCNC(=O)c1cnn2c1NC(=C)C=C2C	?	/	/	.
O=C(Nc1cccc(Cl)c1)C1C2CCC3C(CCC21)C3(Cl)Cl (configuration not stated)	?	?	?	20.6µM
CCc1ccccc1NC(=O)N1CC(C)Sc2ccccc21 (configuration not stated)	.	/	/	.
Cc1cc(-c2ccc(/C=N/n3cnnc3)o2)ccc1Cl	.	.	.	.
N#Cc1nc(-c2ccc(F)cc2)oc1NCCN1CCOCC1	.	.	.	?
SMILES	KB-3-1 tox	HT1080NT lethal	HT1080 IDH1KD tx	KB-V1 cytotox
O=C(CCN1CCN(CCO)CC1)Nc1ccc(OCc2ccccc2)cc1	.	.	.	.
CCCCC[C@@H](C)N1C[C@H](COCc2ccccc2)Oc2cc(N3CC[C@H](N(C)C)C3)ccc2S1(=O)=O	?	21µM	15µM	?
COc1ccc(-n2cc(-c3ccccc3)nc2SCC(=O)Nc2ccccc2)cc1Cl	.	/	/	.
O=C(Nc1ccc2c(c1)OCCO2)c1ccccn1	18µM	?	?	?
Cn1c(=O)c2c(nc(Oc3cccc(Br)c3)n2C)n(C)c1=O	.	.	.	.
Cc1cccc(NC(c2ccc(O)cc2)c2ccc3ccc(C)nc3c2O)n1 (configuration not stated)	.	.	.	?
CCOC(=O)c1c(NC(=O)CSc2nc3ccccc3s2)sc(C(C)=O)c1C	.	?	.	20.6µM
COc1ccc2c(c1)c1c(c(=O)n(-c3ccccc3C)c(=O)n1CC(N)=O)n2C	.	/	/	.
COc1ccc(-c2nc(-c3ccc(O)cc3O)cs2)cc1OC	.	?	?	?
O=C(CNC(=O)c1ccccc1Cl)N/N=C/c1ccc([N+](=O)[O-])s1	2.6µM	?	23µM	?
O=C(Nc1ccccc1F)c1ccc(COc2ccc(Cl)cc2Cl)o1	.	.	.	.
O=C1C(=O)c2c(ccc3ccccc23)-c2ccccc21	4.11µM	4.61µM	1.84µM	4.11µM
